Measured values from ChEMBL document CHEMBL4513216, “Probing the Open Global Health Chemical Diversity Library for Multistage-Active Starting Points for Next-Generation Antimalarials” (ACS Infect Dis, 2020).
Among all 69,000 compounds or so, about 8,600 (12%) showed an effect of 50% or more. The sample as a whole holds a higher share of strong results than the screen did.

tested on: Plasmodium berghei; assay: Screen against P. berghei liver stage (PbLuc), transformed with Luciferase, at 10uM; format: functional, HepG2; conditions: tested at 10 uM

Row | SMILES | INHIBITION [%]
1 | Cc1cc(NCCSc2nccn2C)n2nc(C)c(C)c2n1 | 24.7
2 | CN(CC(=O)NC(N)=O)CC1(c2ccc(Br)cc2)CC1 | -17.3
3 | O=C(Nc1ccc2c(c1)OCCO2)N1CCCC1c1ccco1 (centres undefined) | -0.87
4 | Cc1cnn(CC2CCCN2C(=O)CCc2c(C)noc2C)c1 (centres undefined) | 17.3
5 | O=C1[C@H]2CN(Cc3cccs3)C[C@H]2CN1c1ccsc1 | 14.8
6 | CCN1CC2(CC1=O)CN(C(=O)COC)CCN(S(C)(=O)=O)C2 (centres undefined) | 63
7 | CN(C)C(=O)COCC1CN(Cc2ccoc2)Cc2ncn(C)c21 (centres undefined) | 12.5
8 | COC(=O)c1ccc(NS(=O)(=O)c2cnc(NC(C)=O)s2)cc1 | 1.86
9 | CC(C)NC(=O)N1CCn2c(nnc2C2CCCN2)C1 (centres undefined) | 23.4
10 | O=C1CC2(CCCCN2C(=O)c2ccco2)CN1c1cccnc1 (centres undefined) | 76.5
11 | Cc1ccccc1C(=O)N1CCC2(CCC(C(=O)NCC3CC3)O2)CC1 (centres undefined) | -3.58
12 | CCOc1ncccc1CNC(=O)NC1CCOc2ccccc21 (centres undefined) | 52.5
13 | COCCN1CCN(c2cccc(C)n2)Cc2ccc(C)nc21 | 53.9
14 | O=C(N1CCOCC1)N1CCc2ncnc(NC3CCC3)c2CC1 | -2.35
15 | COC(=O)C1CCN(C(=O)Cn2nc(C)nc2-c2ccccc2)CC1 | -3.48
16 | Cc1ccc2[nH]c(C(=O)N3CCCC3Cn3cccn3)cc2c1 (centres undefined) | 16.8
17 | O=C(CCC1CCCN(S(=O)(=O)C2CC2)C1)Nc1ccc(Cl)cc1 (centres undefined) | 28
18 | CN(Cc1ccc(N(C)C)cc1)C(=O)CS(=O)(=O)c1ccc(Cl)cc1 | 64.3
19 | Cc1nc(C)n(CC2CCCN2CCOc2ccccc2F)n1 (centres undefined) | -83.4
20 | O=C(CC1CCCO1)NS(=O)(=O)Cc1cc(-c2ccccc2)no1 (centres undefined) | 25
21 | CN(Cc1cnn(C)c1)C(CO)c1cccc(Br)c1 (centres undefined) | 49
22 | Cc1noc(C2CCN(C(=O)CCCNc3ncccn3)CC2)n1 | 18.4

Row | SMILES | INHIBITION [%]
23 | Cn1cnc(S(=O)(=O)N2CC3(CCN(c4ccccc4)C3)C2)c1 | 53
24 | CC(C)OCc1ncn2c1CN(CC1CC1)CCC2 | 66
25 | c1ccc(CO[C@H]2CN(c3ncccn3)C[C@@]23CCCO3)cc1 | -42.1
26 | O=C(Nc1cccc(CNCc2cccs2)c1)C1CC1 | 20.5
27 | Cc1ncsc1-c1nnc(C2CCN(Cc3cccc(Cl)c3)CC2)o1 | -6.3
28 | COCCN1CC[C@]2(CN(C(=O)c3cccs3)C[C@H]2C)C1=O | 22.4
29 | CS(=O)(=O)c1snnc1C1CCN(Cc2cccnc2)CC1 | 48.6
30 | Cc1ccc(OCCN2CCC(c3ccnn3CCO)CC2)cc1 | 19.6
31 | CCC1C=CCN1C(=O)c1cc(COc2ccccc2OC)[nH]n1 (centres undefined) | -2.39
32 | CC(C)n1ccnc1C1CCCN(c2ccnc3ccccc23)C1 (centres undefined) | 71.3
33 | Cc1cc(S(C)(=O)=O)c(C)c(S(=O)(=O)N2CCN(C)CC2)c1 | 31.9
34 | CCN(Cc1cnn(C)c1)S(=O)(=O)N1CCCC1c1ccco1 (centres undefined) | 27.5
35 | Cc1ccc(NC(=O)Cn2ccc3c(=O)n(C)ccc32)cc1F | 11.9
36 | CC(=O)c1cccc(-n2nc(C(C)=O)c(C(C)=O)c2C)c1 | 0.325
37 | CC(C)c1noc(CCC(=O)NCC2CCC(C(N)=O)CC2)n1 (centres undefined) | -21.8
38 | Cc1cnn(CC2CN(Cc3nc4ccccc4c(=O)[nH]3)CCO2)c1 (centres undefined) | 29.4
39 | CN(C)[C@@H]1CCN(c2ncc(F)cn2)[C@H]1Cc1cccnc1 | 9.72
40 | Cc1nc(COC[C@H]2CC[C@H]3NCC[C@H]3O2)cs1 | 51.2
41 | OC(CNCCn1cccn1)c1cccc(F)c1 (centres undefined) | -15.5
42 | CC(C)OCCC(=O)NCC(O)c1c(Cl)cccc1Cl (centres undefined) | 17.8
43 | Cn1cc(NC(=O)N2CCN(Cc3cscn3)CC2)ccc1=O | 48.3
44 | Cc1nc(C2CCCN2CCCS(=O)(=O)c2ccccc2)no1 (centres undefined) | 3.603

Row | SMILES | INHIBITION [%]
45 | CCN(C)C(=O)c1ccnn1-c1ccc2ccccn12 | 51.2
46 | CC(=O)N1CCC(C)(c2cc(C(=O)NCC3CC3)nc(C)n2)CC1 | 9.075
47 | Cc1ccn(-c2ccnc(N3CCSCC3)n2)n1 | 30
48 | CC(=O)CSc1sc2c(O)cc(=O)[nH]c2c1C(N)=O | 26
49 | CCOc1cc(C)nc(N2CCN(C(=O)c3cnc[nH]3)CC2)n1 | -3.2
50 | Cc1ccc(CNC(=O)NCc2nccn2C)c(OC(C)(C)C)c1 | 43.5
51 | O=C(c1cnn(-c2ccccc2)n1)N1CCCC(n2cccn2)C1 (centres undefined) | 33.8
52 | CC(=O)N(C)CC(=O)NCC1CCN(c2cc(Cl)ccc2C)C1 (centres undefined) | -23.7
53 | O=C(CCC(=O)N1CCc2[nH]c3ccccc3c2C1)NCc1ccco1 | 1.41
54 | COCCC(=O)N1CCC(c2nnc(-c3ccsc3)o2)CC1 | 0.75
55 | CNC(=O)CCNC(=O)c1cc(C)n(-c2cccc(OC)c2)c1C | 11.2
56 | Cc1nc(CN2CCCN(CC(=O)N(C)CCC#N)CC2)no1 | 36.5
57 | CCn1cnnc1CNc1nc(C)nc2scc(CC(C)C)c12 | 44.3
58 | CCn1nc(C)c(CCNC(=O)c2cccc(NCC(=O)O)c2)c1C | 22.3
59 | CC(C)NC(=O)N1CCC2(CC1)CN(C(=O)NC(C)C)CCO2 | 11.8
60 | c1ccc(-c2nc(CN3CCc4c(ncn4C4CC4)C3)cs2)cc1 | 34.1
61 | Cn1ccnc1-c1ccc(NC[C@H]2CCc3ccccc3O2)nn1 | 60
62 | COc1cccc(OCCc2nc3c(cc2C(N)=O)CCC3)c1 | 54.8
63 | Cc1ccc2c(ccn2CC(=O)NC[C@@H]2CCCN3CCCC[C@H]23)c1 | 47.4
64 | CC(=O)N1CCO[C@@H]2CN(C(=O)c3ccccc3)CC[C@@H]2C1 | 12.1
65 | Cc1ccc2c(c1)C(NC(C)C)CC21CCNCC1 (centres undefined) | -46.4
66 | CCc1nn(C)c2[nH]nc(NC(=O)c3cccnc3NC(C)C)c12 | 36.3

Row | SMILES | INHIBITION [%]
67 | Cc1cccc(C)c1Nc1noc2c1CN(C(=O)c1c[nH]nc1C)CC2 | 18.34
68 | CCOc1ccc(C(=O)Nc2c(C)nc3ccc(Cl)cn3c2=O)cc1 | 51.6
69 | CCN1CCOC(CNCc2cnc(N(CC)CC)s2)C1 (centres undefined) | -81.1
70 | CCCC(=O)N(CCCN1CCOCC1)c1nc2c(C)ccc(Cl)c2s1 | 42.7
71 | O=C(c1ccnnc1)N1CCO[C@H]2[C@H](Oc3cccnc3)CC[C@@H]21 | 13.7
72 | CN1CCCN(CC(=O)N2CCc3[nH]c(-c4ccccc4)nc3C2)CC1 | 17.6
73 | CCC[C@H]1CN(S(C)(=O)=O)C[C@@H]1NC(=O)CCOCC | 27.6
74 | CC(=O)Nc1ccc(CN2CCCC(c3cc4ncccc4[nH]3)C2)cc1 (centres undefined) | 50.95
75 | C[C@@H]1CN(C(=O)CCCN2CCOCC2)CC[C@@]1(O)C1CCC1 | 64.9
76 | CCC(CC)C(O)CNC(=O)Cc1c[nH]c2ncccc12 (centres undefined) | 2.38
77 | CSc1ncccc1C(=O)NCCC(O)c1ccco1 (centres undefined) | 53.2
78 | Cc1cccc(CN2CCCC2c2cccc(CCC(=O)O)n2)c1 (centres undefined) | 51.5
79 | COc1cc(C)c(C)cc1S(=O)(=O)N(C)CC(=O)Nc1ccon1 | 27.4
80 | COC(=O)c1ccc(N2CCN(C(=O)c3cnc(C)cn3)C(C)C2)cc1 (centres undefined) | 66.7
81 | O=C1NCCCC12CCN(S(=O)(=O)N1CCOCC1)C2 (centres undefined) | -3.24
82 | COc1cc(NC(=O)N(C)CCC2CC2)ncn1 | 4.82
83 | Cc1ccc(CNC(=O)c2nc3c(n2C)CCN(c2ncccn2)C3)o1 | 48.4
84 | Cc1cccnc1CN1CCCCC1c1ccn2ccnc2n1 (centres undefined) | 45.6
85 | Cc1c(F)cccc1S(=O)(=O)NCC(C)(C)CC(C)O (centres undefined) | -11.9
86 | COc1ccc(C2=CCN(C(=O)CN(CC(N)=O)C(C)C)CC2)cc1 | 83.2
87 | CCNc1ncc(C(=O)N2CCc3c(nc(C)nc3N(C)C)C2)cn1 | 36.7
88 | CC(=O)c1cccc(OCCCC(=O)N(C)CCc2ccncc2)c1 | -8.19

Row | SMILES | INHIBITION [%]
89 | Cc1cnc(C)c(Oc2ccc(CN3CCCC3)cc2Cl)n1 | 89.4
90 | Cc1ccc(N2C[C@@H]3OCCN(CC4CC4)[C@@H]3C2)nn1 | 35.5
91 | CCC1CN(CC(=O)NCCN2CCCC2)c2ccccc2S1 (centres undefined) | 18.3
92 | CCC(CC)CN1CCC2(CCCN(c3ncccn3)C2)C1 (centres undefined) | 62.5
93 | CCS(=O)(=O)N1CCC2(CC1)CC[C@@]1(C(=O)N(C)C)CN(C)C[C@@H]21 | -10.5
94 | Cn1cc(CN(C/C=C/c2ccccc2)C2CC2)cn1 | -59.5
95 | Cc1nc(C2CCCN2CCCS(N)(=O)=O)no1 (centres undefined) | 22.5
96 | CN1CCC(Cc2cc(Nc3ncccn3)ncn2)CC1 | 62.6
97 | O=C(CCc1nccs1)N1CCN(c2nccs2)CC1 | -2.19
98 | CN(C)C(=O)N1CCN(C(=O)c2ccn3ccnc3c2)CC1 | 7.97
99 | CC(C)(C)C(=O)N1CCCC1c1cc(CO)[nH]n1 (centres undefined) | 3.585
100 | CCCNC(=O)Nc1ccc2c(c1)N(S(=O)(=O)CC)CC2 | 36.3
101 | CC(=O)N1CCn2cc(CNC(=O)c3cccn3C)nc2C1 | 38.1
102 | COCC[C@]1(O)CCN(C(=O)C2CCN(C3CCCC3)CC2)C[C@H]1C | 9.63
103 | CSCc1nc(CCNC(=O)C(N)c2c(C)n[nH]c2C)cs1 (centres undefined) | 21.2
104 | Cc1cc(NCCc2c(C)n[nH]c2C)nc(-c2cccnc2)n1 | 16.69
105 | O=C(CCCOCc1ccccc1)N1CCCC(c2ncc[nH]2)C1 (centres undefined) | 6.11
106 | Cc1cn[nH]c1C1CCCN1Cc1ccc(F)c(F)c1 (centres undefined) | 15.5
107 | COc1ccccc1CNc1c(N2CCN(C(C)=O)CC2)c(=O)c1=O | -19.2
108 | COc1cccc(-n2nnc(C(=O)N3CCCC(C)C3)c2C)c1 (centres undefined) | -60.35
109 | O=C1N(CC2CC2)CCC12CCN(Cc1ccoc1)CC2 | 11.2
